Measurements published in the supplement of paper PMC6555819.

Each sequence was assayed on VDR:RXRa (NR concentration 270 nM, RXRa partner concentration 90 nM) (assay: PBM binding z-score (relative to random genomic background probes); higher = stronger binding; sequences stand for … in GC…GCGATTGACAGCGTAGAATGAAGG).
Description: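 Protein-binding microarray (Agilent 4x180K custom design, double-stranded 60-nt probes: 5' GC cap, 34-nt variable region, 24-nt constant primer region; full probe sequence given). Purified or IVT nuclear receptor:RXRα heterodimers (3:1 NR:RXRα, mostly 270:90 nM) or homodimers were incubated for 1 h in PBS with 2% milk and no ligand, then detected with Alexa488 antibodies. Fluorescence from o1-orientation probes (~5 replicates averaged) was converted to z-scores against 500 random hg19 background probes. Variable regions are seed direct-repeat (DR0–DR5) sites, all their single-nucleotide variants and half-site ablations.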

Sequence	PBM binding z-score
GCGACTGGGGCAAAGCGGGTTACCATAAGGTTGG	0.145
CGAACTAGGTCATTGACAGGACATTGAATAGTAA	3.1
TCTAGCAGGCCAGAGGGTCACTCAGGAGGTACGG	1.56
CGTCCAAGGTCAAAGGTCAGTGAAGAGATGACGG	6.76
CGTCCAAGGTCATAGGAGGTGAGTGAAGACAGAT	4.7
TCTTGTAGATCAAGCAGGTTAAGAGAGCCTGAGT	0.331
AGTCAAAGATCAGGACGAGGTAACGTAAAGCACG	-0.216
CCTCGGAGGACAACAGGAGGTCAGAGCGGCCAGA	2.92
ATCTCTAGGTAACGATAGTTCAGTGAATGCAAAT	0.643
TGAATGAGGTAATAAGATCAGGGAACGTTGCAAA	-0.334
AGAACGAGGGCAATGATTTGATAGCACGGGTGGC	0.334
TTACCAAGGTGAAAGGTCCTTGATGCACGCCTTG	0.75
TTACCAAGGTGAGCGGAGGTCGTTGATCCAACTC	3.36
AGAATGAGGTTATTAAGACCAGGGAATTGCGGTC	1.69
CCTGATAGGTCAATGGTCAGCTAAAGCAGCTCGC	1.99
CCTCGTAGGACAGAAGGTCAGAGCTGTCCGCTTT	1.13
AATACAGGGTCTCTAGGCCAGAGTAGGTACGAAT	-0.299
CCTAGCAGGCCAGGGACACTCAAGCATTTCGCTT	-0.417
CCTGCTAGGTCATGCTCAGCTAATCTACAGTATG	1.33
CTACCAAGGTGATCAAGGTCGTTGATTACTATTC	5.3

Sequence	PBM binding z-score
AGTCAAAGTTCAGGACAAGGTAACGTAAAGCACG	2.55
CCGACTGGCGCATAAGGTTACCATAAGCCAGCCC	-0.0103
ATATGTAGGTTATCGGGTGATTCAGTTTGCGCAT	1.77
ACTATTAGTTGACGTAGGGCAACCGATACGACGC	0.19
TCATATAGGTAAATGCTGGGTGAAAGTCCGATCT	0.641
TCTCGAAGGACACGAAGGTCAGAGCTTTCCAGAG	1.86
GCTATTAGTTGAATGGGCAACCGAATGATTCTCG	-0.287
CCTACTGGGCCATCAGGTCAGTGATATCAACGTT	0.21
AGAATGAGGTTACCAAAGATAAGGGAAACGCTTG	1.07
AGAACGAGAGCAATGAGTTGATAGCACGGGTGGC	1.96
CCTACTGGGCCACGAAAGGTCGTTGATTCAGTGA	1.74
CCTGCTAGGTAATGGTCAGCTAATCTACAGTATG	-0.407
GCAGACAGGAGAAACGCAGGTAACTCAGGGTGGC	-0.548
TCTATGAGTTGAAGGGCAACCGACGAGTCCGTTT	0.953
GCTAACGGGTCAAAGGTTATAGCATGAATAGAAT	4.9
CCTTACGGGTCACTCCTGGTTATAGCATCGGAGT	2.79
ATATGTAGGTTACATCCGGGGCATTCAGGCTATG	1.23
ATCTCTAGGTAACGTTCAGTGAAAGATCGATAGA	0.101
CCAAACAGGTGAGAAGGTAACTCAGCCTCGATTA	-0.0119
GCTCGGAGGCCAAGGTCAGAGCTTTGTCCGTAGA	1.16
